Compounds without any hit were thinned out: in the full panel of roughly 83,000, 20% have a hit.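 Growth was measured after 48 h exposure to one concentration of compound in 96-well plates. Values under 10 count as active.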 Unmarked numbers belong to inactive results. The source made the active and inactive calls.

Assay in all cases: NCI-60 one-dose screen, 48 h (100 = growth as untreated, 0 = no growth, -100 = all killed)
Conditions in all cases: 10 µM unless noted

For test [1], the system named is HCT-15 colon.
Test [2] deals with HT29 colon.
Test [3] concerns SNB-75 CNS.
For test [4], the system named is SNB-19 CNS.
The subject of test [5] is U251 CNS.
Test [6] relates to PC-3 prostate.
The test system of test [7] is SK-MEL-5 melanoma.
Test [8] deals with UACC-62 melanoma.
For test [9], the system named is LOX IMVI melanoma.
The subject of test [10] is SK-MEL-28 melanoma.
Test [11] relates to SK-MEL-2 melanoma.
The test system of test [12] is EKVX NSCLC.
The test system of test [13] is SN12C renal.
For test [14], the system named is UO-31 renal.
In test [15] the test system is TK-10 renal.
For test [16], the system named is ACHN renal.
Test [17] has as its system CAKI-1 renal.
Test [18] has as its system A498 renal.
Test [19] relates to CCRF-CEM leukemia.
Test [20] concerns MOLT-4 leukemia.

In the case of `Clc1ccc(-c2cn3ccsc3n2)c(Cl)c1Cl`, the growth in test [1] was 89.5%; in [2], 105%; in test [3], 86.4%; in test [4] it was 105%; in test [5], 91%; in [6] it was 93.5%. In addition, the growth in test [7] was 79.8%; in test [8], 67.7%; in [9], 80.7%; in test [10] it was 120%; in [11], 88.6%; in test [12], 65.2%. Further, the growth is 77.9% in [13]; 70.1% in [14]; 105% in test [15]; 90.1% in test [16]; 71.8% in [17]; 76.7% in test [18]. The growth in test [19] was 93.6%; in test [20], 80.4%.

Turning to `CN1CCN(CCCOc2ccc3ncnc(Nc4ccc(Oc5cccc(F)c5)c(Cl)c4)c3c2)CC1`, the growth in test [1] is -3.99% (active); in [2] it was -25.1% (active); in [3], 52.1%; in test [4] it was 34.8%; in test [5] it was 8.27% (active); in test [6], 8.64% (active). Further, the growth is -96.3% (active) in [7]; -31.8% (active) in [8]; -91.6% (active) in [9]; -85.9% (active) in test [10]; -8.81% (active) in [11]; 29.6% in test [12]. Further, the growth in test [13] was 49.4%; in [14] it was 34.2%; in [15], 37%; in [16], -11.3% (active); in [17], 5.24% (active); in test [18], 33.2%. Besides, the growth in test [19] is -6.61% (active); in test [20], -3.25% (active).

On to `Nc1ccc([N+](=O)[O-])cc1N=C/C=C/c1ccccc1`, for which the growth is 42.9% in [1]; 28.6% in [2]; 86.6% in [3]; 72.2% in test [4]; 56.9% in [5]; 72.4% in [6]. For the same compound, the growth in test [7] is 56.5%; in test [8], 63.2%; in [9], 49%; in test [10], 94.8%; in [11], 43.5%; in test [12] it was 97.5%. Besides, the growth in test [13] was 50.6%; in [14] it was 43.3%; in test [15], 79.8%; in test [16] it was 81.7%; in test [17], 73.1%; in [18], 79.3%. The growth in test [19] was 18.3%; in test [20], 14.8%.

`COc1cccc(/C=C/C(=O)c2cc3c(N)c(C(=O)Nc4cccc(Cl)c4C)sc3nc2C)c1`: the growth is -57.4% (active) in test [1]; -80.7% (active) in test [2]; -1.75% (active) in test [3]; -35.7% (active) in [4]; -78.4% (active) in test [5]; 13.9% in test [6]. Moreover, the growth in test [7] was -31.3% (active); in test [8], 1.73% (active); in test [9], -64.2% (active); in [10], 16.3%; in test [11] it was -17.3% (active); in test [12], 39.8%. Moreover, the growth in test [13] was -22.7% (active); in test [14], -43.4% (active); in [15], -18% (active); in [16], 6.8% (active); in test [17], -47.4% (active); in [18], -13.2% (active). The figures for the growth in test [19] and in [20] were 7.19% (active) and 14.3%, respectively.

`COc1ccc2nc3ccccc3c(NCc3ccccc3)c2c1`: the growth in [1] was 13.1%; in test [2], 8.49% (active); in test [3], 45.5%; in test [4] it was 24.2%; in test [5] it was 22.9%; in [6] it was 28.6%. The growth in test [7] was 18.8%; in test [8] it was 45.9%; in test [9], -31.1% (active); in test [10], 49.7%; in [11], 47.9%; in test [12], 26.9%. The growth in [13] is 22.4%; in test [14], 13.8%; in test [15] it was 38.7%; in [16], 12.8%; in test [17] it was 25.8%; in [18], -14.3% (active). Moreover, the growth in [19] is 33.4%; in test [20], 8.01% (active).

For the compound `COc1cc(-c2nc(SCCC(C)C)nc(N3CCOCC3)c2C#N)cc(OC)c1OC`, the growth in [1] was 68.3%; in [2] it was 19.2%; in test [3], 53.4%; in test [4], 65.8%; in [5], 5.83% (active); in test [6] it was 62.3%. Moreover, the growth is 102% in test [7]; 91.4% in test [8]; 83.2% in [9]; 108% in test [10]; 116% in test [11]; 100% in [12]. Further, the growth in test [13] was 54.9%; in [14] it was 73.9%; in [15], 46.5%; in [16], 101%; in test [17], 76.2%; in test [18], 108%. Also, the growth is 78.8% in test [19] and 89.2% in test [20].

For the compound `Cc1cc2oc(=O)cc(CP(=O)(O)O)c2cc1O`, the growth in test [1] is 96%; in test [2] it was 106%; in test [3], 75.3%; in [4], 93.6%; in [5] it was 98.5%; in test [6], 94.9%. The growth in test [7] is 99.2%; in [8] it was 90.7%; in test [9] it was 98.7%; in [10] it was 98.4%; in test [11] it was 102%; in test [12] it was 97.1%. Besides, the growth in test [13] was 93.5%; in test [14], 70.4%; in test [15], 107%; in test [16], 101%; in test [17], 90.9%; in [18], 80.8%. For the same compound, the growth in test [19] was 103%; in test [20], 104%.

`COc1cc(C(=O)/C=C/c2ccc(N3CCN(C)CC3)cc2)cc(OC)c1OC`: the growth in [1] was 92.5%; in [2], 94.7%; in [3] it was 82.2%; in [4], 95.3%; in test [5], 99.5%; in [6] it was 99.3%. In addition, the growth in test [7] is 103%; in test [8], 86.8%; in test [9], 90.4%; in [10], 103%; in [11] it was 107%; in [12], 88.6%. Further, the growth is 98.5% in test [13]; 73.2% in test [14]; 110% in test [15]; 97.6% in test [16]; 90.9% in [17]; 108% in [18]. In addition, the growth is 105% in [19] and 98% in test [20].

Source of the values: PubChem BioAssay (NCI).
